Measurements taken from PubChem BioAssay (NCATS).
Values joined by “and” are separate entries in the source; they are usually repeats but may differ in a detail not shown here. Identical values can stand only once. Results filed as inconclusive are left out. A call without a number means that no potency is given here. Unmarked numbers belong to inactive results. Active and inactive are the calls of the source. Calls come from the whole dose curve; as a rule, active = well fitted inhibition curve with a large enough effect; inconclusive = small, poorly fitted or top-dose-only effect; inactive = flat fitted curve, though single readings scatter.

Tests used:
Assay in all cases: Cytotoxic Profiling of Annotated Libraries Using Quantitative High-Throughput Screening (AID 1296008); note: nearly all actives have a fitted effect of over 60% in size
Details in all cases: Five cell lines viability, CellTiter-Glo ATP luminescence, 48-72 h; max response: hits give low values
CRL-7250 = normal cell line; test system: CRL-7250
Procedure, shortened: (§1)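 Cytotoxicity was measured as CellTiter-Glo ATP luminescence, read after 10 min at room temperature. Compound treatment of the cells lasted 48 or 72 hr at 37 degrees Celsius in a qHTS format.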

HEK293 = test system: HEK293
Procedure, shortened: as §1

HaCat = test system: HaCat
Procedure, shortened: as §1
Potency is the fitted concentration of half-maximal effect.

Compound	max response (CRL-7250)	outcome (HEK293)	max response (HaCat) [%]	outcome (HaCat)	outcome (CRL-7250)	Potency (HEK293)
CC(C)[C@@H](C)/C=C/[C@@H](C)[C@H]1CC[C@H]2C3=CC=C4C[C@@H](O)CC[C@]4(C)[C@H]3CC[C@]12C	-9.59%	inactive	-1.06	–	–	–
CC(=O)N[C@H]1CCN(c2ccc(C3=NOC(CN[S+](=O)([O-])C(C)C)C3)cc2F)C1 (some centres not stated)	3.89%	inactive	–	inactive	–	–
CCOC(=O)c1c(C)nn(-c2cccc([N+](=O)[O-])c2)c1C	-7.75%	inactive	–	inactive	–	–
CC1=C2C(=O)C=C(CO)[C@@H]2[C@H]2OC(=O)[C@H](C)[C@@H]2[C@@H](O)C1	–	inactive	–	inactive	inactive	–
COc1c(C)c(OCC=C(C)C)cc2c1C(=O)NC2=O	-3.35%	inactive	-14.7	–	–	–
CC1(C)NC2N(C1=O)c1ccccc1C2(O)CC(C(=O)O)n1cnc2ccccc2c1=O (configuration not stated)	–	inactive	-3.78	–	inactive	–
O=S(=O)(Nc1ccc(C(O)(C(F)(F)F)C(F)(F)F)cc1)c1cccs1	2.89%	inactive	2.6	–	–	–
Clc1ccc(CN[C@H]2CCN(c3ncc(Br)cn3)C2)c(Cl)c1	-7.31%	inactive	–	inactive	–	–
O=c1ccn(C2OC(CO)C(O)C2O)c(=O)[nH]1 (configuration not stated)	–	inactive	–	inactive	inactive	–
C=C1CCC2C(C)(C)C(O)CCC2(C)C1CCC(C)CCOC(=O)CCC(=O)O (configuration not stated)	-7.27%	inactive	–	inactive	–	–
CCC[C@@H]1C[C@@H](C(=O)N[C@H](C(C)Cl)[C@H]2O[C@H](SC)[C@H](O)[C@@H](O)[C@H]2O)N(C)C1 (some centres not stated)	-2.55%	inactive	1.16	–	–	–
CCOC(=O)[C@H](CCc1ccccc1)N[C@@H](C)C(=O)N1C2CCCCC2C[C@H]1C(=O)O (some centres not stated)	–	inactive	–	inactive	inactive	–
C[C@@H]1O[C@@H](O[C@H]2[C@H](OC(=O)[C@]34CCC(C)(C)C[C@H]3C3=CCC5[C@@]6(C)CC[C@H](O[C@@H]7O[C@H](CO[C@@H]8OC[C@H](O)[C@H](O)[C@H]8O)[C@@H](O)[C@H](O)[C@H]7O)C(C)(C)C6CC[C@@]5(C)[C@]3(C)C[C@H]4O)OC[C@@H](O)[C@@H]2O)[C@H](O)[C@H](O)[C@H]1O[C@@H]1OC[C@H](O)[C@H](O[C@@H]2OC[C@@H](O)[C@H](O)[C@H]2O)[C@H]1O (some centres not stated)	-0.806%	inactive	-0.578	–	–	–
C=CC1(C)CC2=CCC3C(C)(C(=O)O)CCCC3(C)C2CC1OC(C)=O (configuration not stated)	–	inactive	-6.85	–	inactive	–
CC12CC34C=CC(=O)C(C)(CCC(=O)O)C3C(CC1C4)O2 (configuration not stated)	–	inactive	–	inactive	inactive	–
CC(=O)O[C@@H]1C[C@@]23C[C@@]24CC[C@H](OC2OC[C@@H](O)[C@H](O)[C@H]2O)C(C)(C)[C@@H]4CC[C@H]3[C@]2(C)CC3OC4(C[C@@H](C)C3[C@@]12C)OCC1(C)OC14 (some centres not stated)	-1.36%	inactive	–	inactive	–	–
CCC(NC(=O)CC(NC(=O)C(CO)NC(=O)C(CC)NC(=O)c1ccc[nH]1)c1ccccc1)C(=O)O (configuration not stated)	-9.47%	inactive	-0.876	–	–	–
C[C@@H]1CC[C@H]2C(C)(C)[C@H](O)[C@H](O)C[C@]2(C)[C@@]12Cc1c(O)cc3c(c1O2)CNC3=O	–	inactive	–	inactive	inactive	–
CC(=O)O[C@@]1(C)C[C@@H](O)[C@]2(O)C=CO[C@@H](O[C@@H]3O[C@H](CO)[C@@H](O)[C@H](O)[C@H]3O)[C@@H]21	-0.355%	inactive	3.46	–	–	–
CC1=CC[C@]2(C(=O)O[C@@H]3O[C@H](CO[C@@H]4O[C@H](CO)[C@@H](O[C@@H]5O[C@@H](C)[C@H](O)[C@@H](O)[C@H]5O)[C@H](O)[C@H]4O)[C@@H](O)[C@H](O)[C@H]3O)CC[C@]3(C)C(CCC4[C@@]5(C)C[C@@H](O)[C@H](O)[C@@](C)(CO)C5CC[C@]43C)C2C1C (some centres not stated)	-9.97%	inactive	–	inactive	–	–
COc1ccc2c(c1O)OC[C@H]1c3ccc(O)cc3O[C@@H]21	2.17%	inactive	–	inactive	–	–
CC1(C)CCC2(C(=O)OC3OC(COC4OC(CO)C(O)C(O)C4O)C(O)C(O)C3O)CCC3(C)C(=CCC4C5(C)CCC(O)C(C)(C(=O)O)C5CCC43C)C2C1O (configuration not stated)	–	inactive	2.41	–	inactive	–

Compound	max response (CRL-7250)	outcome (HEK293)	max response (HaCat) [%]	outcome (HaCat)	outcome (CRL-7250)	Potency (HEK293)
C/C(=C\CCC(C)(O)c1ccc(C)cc1)C(=O)O (configuration not stated)	-2.36%	inactive	–	inactive	–	–
CC1(C)CC(=O)N(CCCCN2CCN(c3ncccn3)CC2)C(=O)C1	–	inactive	–	inactive	inactive	–
CC(=O)O[C@H]1C[C@@H]2[C@]3(CC[C@]4(C)[C@@H](C5(C)CCC(C(C)(C)O)O5)[C@@H](O)C[C@@]24C)C[C@@]32CC[C@H](O[C@@H]3OC[C@@H](O)[C@H](O)[C@H]3O)C(C)(C)[C@H]12 (some centres not stated)	4.65%	inactive	–	inactive	–	–
CC1=C2C3OC(=O)C(C)C3(O)CCC2(C)CCC1=O (configuration not stated)	-29.1%	inactive	–	inactive	–	–
C=C[C@H]1[C@H](O[C@@H]2O[C@H](CO[C@@H]3OC[C@](O)(CO)[C@H]3O)[C@@H](O)[C@H](O)[C@H]2O)OC=C2C(=O)OCC[C@H]21	–	inactive	–	inactive	inactive	–
CNC(=O)COC(=O)NCCC1CCN(c2cccc(C)n2)CC1	-5.78%	inactive	–	inactive	–	–
CC1=CC(=O)OC(C)(CC(C)(O)C(=O)O)C1 (configuration not stated)	-4.45%	inactive	-5.61	–	–	–
CC(=O)OC(CSC1CCC(=O)OC(C)CCC(=O)C1)C(=O)O (configuration not stated)	-6.05%	inactive	–	inactive	–	–
CCOc1nc2cccc(C(=O)O)c2n1Cc1ccc(-c2ccccc2-c2noc(=O)[nH]2)cc1	4.39%	inactive	–	inactive	–	–
OC[C@H]1O[C@@H](OC(CCCCc2ccc(O)cc2)CCc2ccc(O)cc2)[C@H](O[C@@H]2OC[C@](O)(CO)[C@H]2O)[C@@H](O)[C@@H]1O (some centres not stated)	3.53%	inactive	–	inactive	–	–
COc1ccc(/C=C/C(=O)O[C@H]2[C@@H]3C=CO[C@@H](O[C@@H]4O[C@H](CO)[C@@H](O)[C@H](O)[C@H]4O)[C@@H]3[C@@]3(CO)O[C@@H]23)cc1O	–	inactive	–	inactive	inactive	–
CCNC(=O)[C@@H]1CCCN1C(=O)[C@H](CCCN=C(N)N)NC(=O)[C@H](CC(C)C)NC(=O)[C@@H](C)NC(=O)[C@H](Cc1ccc(O)cc1)NC(=O)[C@H](CO)NC(=O)[C@H](Cc1c[nH]c2ccccc12)NC(=O)[C@H](Cc1cnc[nH]1)NC(=O)[C@@H]1CCC(=O)N1	–	inactive	-3.68	–	inactive	–
CC12CCC3C(C)(C)C(O)CCC3(C)C1Cc1c(oc(C(=O)O)cc1=O)O2 (configuration not stated)	–	inactive	–	inactive	inactive	–
CCn1c2ccccc2c2cc(CNC)ccc21	-18% and 2.31%	–	–	inactive	–	18.4 µM (active)
COc1c2c(c(C)c3c1C(=O)OC3)O[C@@]1(C)C[C@@H](O)[C@]34O[C@](OC)(CC[C@]3(C)[C@H]1C2)OC4(C)C	–	inactive	-1.6	–	inactive	–
CCC(C)(O)C(O)C(=O)OCc1ccc(O[C@@H]2O[C@H](CO)[C@@H](O)[C@H](O)[C@H]2O)cc1 (some centres not stated)	-2.71%	inactive	-0.484	–	–	–
O=C(O)C[C@H]1CCC(=O)[C@@H]1C/C=C\CCOC1OC(CO)C(O)C(O)C1O (some centres not stated)	-7.42%	inactive	–	inactive	–	–
CCCCCCc1cccc(NC(=O)[C@H](N)CCP(=O)(O)O)c1	–	inactive	–	inactive	inactive	–
CC(CCC1(O)OC2CC3C4CCC5CC(O[C@@H]6O[C@H](CO)[C@@H](O)[C@H](O)[C@H]6O[C@@H]6OC[C@@H](O)[C@H](O)[C@H]6O)C(O)CC5(C)C4CCC3(C)C2C1C)CO[C@@H]1O[C@H](CO)[C@@H](O)[C@H](O)[C@H]1O (some centres not stated)	-0.157%	inactive	–	inactive	–	–
C[C@@H]1O[C@@H](O[C@H]2[C@H](OC(=O)[C@]34CCC(C)(C)C[C@H]3C3=CCC5[C@@]6(C)C[C@H](O)[C@H](O[C@@H]7O[C@H](CO[C@@H]8OC[C@H](O)[C@H](O)[C@H]8O)[C@@H](O)[C@H](O)[C@H]7O)C(C)(C)C6CC[C@@]5(C)[C@]3(C)C[C@H]4O)OC[C@@H](O)[C@@H]2O)[C@H](O)[C@H](O[C@@H]2OC[C@](O)(CO)[C@H]2O)[C@H]1O[C@@H]1OC[C@H](O)[C@H](O[C@@H]2OC[C@@H](O)[C@H](O)[C@H]2O)[C@H]1O (some centres not stated)	-6.86%	inactive	–	inactive	–	–
COc1ccc(/C=C/C(=O)O[C@@H]2[C@@H](OC(C)=O)[C@@H](OC(C)=O)[C@H](O[C@H]3[C@@H]4C=CO[C@@H](O[C@@H]5O[C@H](CO)[C@@H](O)[C@H](O)[C@H]5O)[C@@H]4[C@@]4(CO)O[C@@H]34)O[C@H]2C)cc1O	3.11%	inactive	–	inactive	–	–
C[C@@H]1O[C@@H](O[C@H]2[C@H](OC(=O)[C@]34CCC(C)(C)C[C@H]3C3=CCC5[C@@]6(C)C[C@H](O)[C@H](O[C@@H]7O[C@H](CO)[C@@H](O[C@@H]8O[C@H](CO)[C@@H](O)[C@H](O)[C@H]8O)[C@H](O)[C@H]7O)[C@@](C)(CO)C6[C@H](O)C[C@@]5(C)[C@]3(C)C[C@H]4O)OC[C@H](O)[C@@H]2O)[C@H](O)[C@H](O)[C@H]1O[C@@H]1OC[C@@H](O)[C@H](O[C@@H]2OC[C@](O)(CO)[C@H]2O)[C@H]1O (some centres not stated)	4.17%	inactive	–	inactive	–	–
